Source: PubChem (National Center for Advancing Translational Sciences (NCATS))
Most compounds without a hit are left out; they make up all but 21% or so of the library.
Shiga toxin inh: blocks Shiga toxin action in Vero cells | inhibition, % at 38.7 µM | Vero cells, Shiga toxin protein synthesis inhibition reporter | AID 2315 | hit rate 9.2% among 290,000; in the data active = inhibition mostly above about 28%, no sharp cut-off; inactive = mostly below about 43%; note: 0% is about no effect
Pf growth 48h: inhibits P. falciparum growth in the first generation, 48 h. P. falciparum luciferase growth in erythrocytes, 48 h. Potency, µM (highest dose often 28.7 µM), for inactives: at the top dose activity change, negative = inhibition, most hits filed as inhibitors. hit rate 5.9% among 310,000; note: potency is the fitted concentration of half-maximal effect; % is set by controls: 0 for no effect and ±100 for the full control effect
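A one-generation exposure of luciferase-tagged malaria parasites in RPMI 1640/Albumax erythrocyte culture, 37 C and 5% CO2. Inhibition is inferred from decreased luminescence after adding detection reagent.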
Cycloheximide cs: counter-screen for Shiga toxin inhibitors: cycloheximide protein synthesis inhibition; cell reporter, cycloheximide protein synthesis inhibition counterscreen; max response, %; hit rate 12% among 300,000; AID 2314; in the data active = max response mostly above about 13%, no sharp cut-off; inactive = mostly below about 14%; note: read at 38.3 µM for the half of the compounds with a filed dose; 0% is about no effect
HCV inhibitor: HCV inhibition | Potency, µM (titrated, usually from 41.8 µM), without a hit: top-dose activity change, negative = inhibition, hits mostly inhibitors | Huh7.5.1 HCVcc-Cre infection, luciferase reporter, 44 h | hit rate 3.4% among 340,000 | AID 651820; note: potency is the fitted concentration of half-maximal effect; % is set by controls: 0 for no effect and ±100 for the full control effect
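Whole-lifecycle infectious HCVcc-Cre system; cells 1,000/well, compound then virus (~0.5 moi) added 4 h after plating, 44 h culture. Luciferase read 15 sec following 15 min substrate incubation, room temp.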
HCMV antiviral: inhibitors of human cytomegalovirus. hit rate 4.5% among 410,000. AID 1259415. activity change, negative = inhibition, % at 57.5 µM. HFF cells, HCMV-luciferase reporter, 72 h; hits give low values; in the data active = activity change below about -60%; inconclusive = no clear call, values can overlap the other calls; inactive = above about -39%; note: % is set by controls: 0 for no effect and ±100 for the full control effect
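Screen run at 2 compound doses on HFFs infected with reporter HCMV, MOI 1 PFU/cell. Luciferase activity from cell lysates at 72 h post infection gave inhibition relative to buffer-only and Salinomycin wells.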
Pf growth 96h: P. falciparum growth inhibition at 96 hour, primary screen for plastid delayed-death inhibitors. P. falciparum luciferase reporter growth, 96 h. Potency, µM (titrated, usually from 28.7 µM), without a hit: at the top dose activity change, negative = inhibition, usual class: inhibitors. hit rate 6.9% among 320,000; note: potency is the fitted concentration of half-maximal effect; % is set by controls: 0 for no effect and ±100 for the full control effect
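Cell-based qHTS: luciferase-tagged P. falciparum in erythrocytes (2% hematocrit, 0.05% parasitemia final) incubated with compounds for 96 hours, 37 C, 5% CO2; luciferase detection reagent then added and luminescence measured.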
An asterisk follows results filed as active. Unless noted, calls come from the whole dose curve; as a rule, active = well fitted inhibition curve with a large enough effect; inconclusive = small, poorly fitted or top-dose-only effect, or another doubt; inactive = no such curve, though single readings can be large or run the other way.

Results for COc1cccc(C2C(C(=O)c3ccc(C)o3)=C(O)C(=O)N2CCN2CCOCC2)c1OC (stereo unspecified) ?
Shiga toxin inh: 5.5; Pf growth 48h: 0.0%; Cycloheximide cs: 2.8; HCMV antiviral: 15.5; Pf growth 96h: 158.4%

Results for Cn1c(C(=O)N2CCN(c3nc4ccccc4s3)CC2)cc2sccc21 ?
Shiga toxin inh: -20.7; Pf growth 48h: -2.1%; Cycloheximide cs: -1.9; HCV inhibitor: -12.2%; HCMV antiviral: -73.8*; Pf growth 96h: 28.2%

Results for O=C(NCCn1cc(SCc2ccccc2F)c2ccccc21)c1cccs1 ?
HCMV antiviral: -1.8

Results for Oc1ccccc1C=NNC(=S)NN=Cc1ccccc1O ?
HCV inhibitor: -20.3%; HCMV antiviral: inconclusive

Results for Brc1ccc2c(c1)C(OC1CN3CCC1CC3)c1ccccc1CS2 (stereo unspecified) ?
Shiga toxin inh: -22.4; Pf growth 48h: inconclusive; Cycloheximide cs: -8.3; HCV inhibitor: 31.6µM*; HCMV antiviral: -26.6; Pf growth 96h: 10.4µM*

How did CCOC(=O)c1cc(C(=O)OCC)c(=O)[nH]c1N1CCCC1 do in these assays?
Shiga toxin inh: -2.3; Pf growth 48h: 29.5%; Cycloheximide cs: 5.3; HCV inhibitor: -20.7%; HCMV antiviral: -12.6; Pf growth 96h: -10.7%

What do the screens show for `Cc1noc(C)c1S(=O)(=O)N1CCC(C(=O)O)CC1`?
Pf growth 48h: -10.2%; HCV inhibitor: 0.9%; HCMV antiviral: 0.0; Pf growth 96h: -2.1%

What do the screens show for `CC(OC(=O)CNC(=O)C1CCCCC1)C(=O)NCc1ccccc1` (stereo unspecified)?
HCV inhibitor: 0.2%; HCMV antiviral: -15.9

Results for CN(Cc1ccccc1)C(=O)c1ccc(S(=O)(=O)N(C)c2ccccc2)cc1 ?
HCV inhibitor: -16.4%; HCMV antiviral: -7.4

Results for CN(C)/C=C/C(=O)c1ccc2noc(-c3ccccc3)c2c1 ?
Shiga toxin inh: -7.7; Pf growth 48h: -0.5%; Cycloheximide cs: 5.7; HCV inhibitor: inconclusive; HCMV antiviral: -62.7*; Pf growth 96h: 18.0%

What do the screens show for `CC1=CN2C(=N)/C(=C\c3cn(CCCOc4ccccc4)c4ccccc34)C(=O)N=C2S1`?
Shiga toxin inh: 10.5; Pf growth 48h: -72.1%; Cycloheximide cs: 11.7*; HCV inhibitor: 1.7%; HCMV antiviral: 56.2; Pf growth 96h: inconclusive

Results for CC(C)(C)c1ccc(C(=O)c2c[nH]c(C(=O)NCc3cccnc3)c2)cc1 ?
Shiga toxin inh: 22.6; Pf growth 48h: 8.28µM*; Cycloheximide cs: 20.5*; HCV inhibitor: -4.9%; HCMV antiviral: -7.0; Pf growth 96h: 5.22µM*

Results for CN(C)c1ccc(NC(=O)CSC2=Nc3ccccc3C3=NC(CCC(=O)NCc4cccs4)C(=O)N23)cc1 (stereo unspecified) ?
HCMV antiviral: -17.5

Results for N#Cc1cc([N+](=O)[O-])ccc1N1CCN(c2ccccc2O)CC1 ?
Shiga toxin inh: 71.1*; Pf growth 48h: -23.0%; Cycloheximide cs: 43.3*; HCV inhibitor: inconclusive; HCMV antiviral: -36.6; Pf growth 96h: -57.4%

What do the screens show for `COc1ccccc1CCn1c(N)c(C#N)c2nc3ccccc3nc21`?
Shiga toxin inh: 9.3; Pf growth 48h: 9.28µM*; Cycloheximide cs: 2.0; HCV inhibitor: 8.4%; HCMV antiviral: inconclusive; Pf growth 96h: inconclusive

Results for CCN(Cc1ccccc1OC)CC1CCCN(CCc2cccc(OC)c2)C1 (stereo unspecified) ?
Shiga toxin inh: 0.3; Pf growth 48h: inconclusive; Cycloheximide cs: 1.5; HCV inhibitor: inconclusive; HCMV antiviral: 42.3; Pf growth 96h: 4.2%

Results for COc1ccc(NC(=O)c2cccc(N3C(=O)C4C5C=CC(C5)C4C3=O)c2)c(OC)c1 (stereo unspecified) ?
Shiga toxin inh: 16.9; Pf growth 48h: inconclusive; Cycloheximide cs: 9.3; HCV inhibitor: -14.2%; HCMV antiviral: -7.7; Pf growth 96h: 8.1%

What do the screens show for `CC(=O)N1CCOc2cc(S(=O)(=O)NCc3ccccc3Cl)c(Cl)cc21`?
Pf growth 48h: 0.1%; HCMV antiviral: -4.3; Pf growth 96h: -0.9%
